Assay results: PubChem BioAssay (NCATS)
Results filed as inconclusive are left out. A call without a number means that no potency is given here. Active and inactive are the calls of the source. Unless noted, calls follow the shape of the full dose curve.

Key:
[1] = biological target: Peroxisome proliferator-activated receptor gamma (Homo sapiens) (UniProt P37231); experiment: qHTS assay for small molecule agonists of peroxisome proliferator-activated receptor gamma signaling (AID 588536; active = well fitted curve in the direction sought with a large enough effect in the signal ratio, with a control signal flat, not every such curve was filed as active; the % refers to the signal ratio; also: potency is read from the fitted curve at half-maximal effect)
Sequence of Peroxisome proliferator-activated receptor gamma (Homo sapiens) (P37231 whole entry, looked up): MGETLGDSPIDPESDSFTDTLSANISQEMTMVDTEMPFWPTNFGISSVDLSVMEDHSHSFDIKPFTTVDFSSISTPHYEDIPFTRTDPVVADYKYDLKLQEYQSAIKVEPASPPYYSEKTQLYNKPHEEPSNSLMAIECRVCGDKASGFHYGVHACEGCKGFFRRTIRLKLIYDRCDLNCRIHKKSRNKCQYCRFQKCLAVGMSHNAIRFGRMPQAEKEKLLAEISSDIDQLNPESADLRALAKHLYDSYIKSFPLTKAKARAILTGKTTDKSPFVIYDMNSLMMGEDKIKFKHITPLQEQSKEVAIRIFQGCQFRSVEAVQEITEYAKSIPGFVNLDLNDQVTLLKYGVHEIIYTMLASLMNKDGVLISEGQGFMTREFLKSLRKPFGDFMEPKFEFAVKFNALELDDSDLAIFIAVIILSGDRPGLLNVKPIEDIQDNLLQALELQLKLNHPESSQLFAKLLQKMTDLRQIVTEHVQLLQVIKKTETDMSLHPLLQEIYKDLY
Summary of the method: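 This is an agonist-mode beta-lactamase reporter assay in HEK293 PPAR-gamma-UAS-bla cells with 1% charcoal/dextran FBS. Compound titrations ran 16 h at 37 C before CCF4 detection. EC50 and efficacy are Hill fits scaled to 2 uM rosiglitazone (100%) and DMSO basal.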

[2] = biological target: Peroxisome proliferator-activated receptor gamma (Homo sapiens) (UniProt P37231); experiment: qHTS assay for small molecule antagonists of peroxisome proliferator-activated receptor gamma signaling (AID 588537; active = well fitted inhibition curve with a large enough effect in the signal ratio, with a control signal flat, not every such curve was filed as active; the % refers to the signal ratio; also: potency is read from the fitted curve at half-maximal effect)
Summary of the method: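 Antagonist-mode β-lactamase reporter screen run as a titration series. HEK293 PPARγ-UAS-bla cells are stimulated with rosiglitazone (50 nM final) for 16 h, then CCF4 is read at 460/530 nm. Data are scaled between DMSO and rosiglitazone and fitted to the Hill equation.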

[3] = biological target: Vitamin D3 receptor (Homo sapiens) (UniProt P11473); experiment: qHTS assay for small molecule antagonists of vitamin D receptor signaling (AID 588541);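 also: receptor activated by calcitriol during compound treatment; series mostly up to about 77 µM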
Sequence of Vitamin D3 receptor (Homo sapiens) (P11473 whole entry, looked up): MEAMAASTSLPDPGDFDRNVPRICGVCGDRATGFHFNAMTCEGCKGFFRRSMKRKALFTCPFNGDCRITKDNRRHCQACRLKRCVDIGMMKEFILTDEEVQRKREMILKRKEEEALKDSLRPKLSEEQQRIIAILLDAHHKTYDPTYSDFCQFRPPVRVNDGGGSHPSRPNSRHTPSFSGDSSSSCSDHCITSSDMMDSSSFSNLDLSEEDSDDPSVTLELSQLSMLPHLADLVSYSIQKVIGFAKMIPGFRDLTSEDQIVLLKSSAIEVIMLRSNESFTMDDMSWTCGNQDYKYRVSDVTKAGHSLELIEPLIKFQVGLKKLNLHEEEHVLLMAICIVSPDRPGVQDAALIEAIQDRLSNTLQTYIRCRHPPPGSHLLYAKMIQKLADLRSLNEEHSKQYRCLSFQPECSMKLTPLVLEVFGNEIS
Description: (§1) NIH Chemical Genomics Center [NCGC]
(§2) U.S. Environmental Protection Agency [EPA]
(§3) National Institutes of Environmental Health Sciences [NIEHS]
(§4) National Toxicology Program [NTP]
The Vitamin D receptor (VDR) is a member of nuclear hormone receptor superfamily and it plays a critical role in calcium homeostasis and bone metabolism. It plays a role in inducing cell differentiation, inhibiting cell growth and in thrombogenicity. So, VDR that mediates these effects represents a pharmacological target in prevention and treatment of hyperproliferative malignancies, such as cancer and psoriasis, cardiovascular, immunological, inflammatory and renal diseases etc.
(§5) NCGC Assay Protocol Summary
Using a beta-lactamase reporter-gene under control of Vitamin D receptor (VDR) response element, a cell-based assay [GeneBLAzer (VDR -UAS-bla assay developed by Invitrogen] was used to measure VDR ligands signaling. GeneBLAzer VDR -UAS-bla HEK293T cells were used with assay medium containing 2% charcoal-stripped FBS. The assay was performed in clear bottom black Greiner 1536-well plates. Library compounds were measured for their ability to inhibit the reporter gene activity. Compounds were screened in a titration series in 1536-well format. The fluorescence intensity (405 nm excitation, 460/530 nm emission) was measured using an EnVision plate reader. Data was normalized relative to 1-alpha,25-Dihydroxy vitaminD3 control (50 nM, 100%) and DMSO only wells (basal, 0%). Concentration-response titration points for each compound were fitted to the Hill equation yielding concentrations of half-maximal inhibition (IC50) and maximal response (efficacy) values.
qHTS protocol for VDR beta-lactamase assay in antagonist mode
(§6) [Step] [Parameter] [Value] [Description]
1. Reagent; 5 uL; 2000 cells/well
2. Incubation; 37 C for 5 hrs
4. Controls (DMSO); 23 nL,
5. Agonist (Stimulator); 1uL; 1-alpha,25-Dihydroxy vitaminD3 at 50 nM and 3 nM final concentrations
6. Incubation; 37 C for 16 hrs
7. Detection reagent; 1 uL of CCF4-dye
8. Incubation; RT for 2 hrs
9. Detection; Fluorescence; Envision plate reader

[4] = biological target: Vitamin D3 receptor (Homo sapiens) (UniProt P11473); experiment: qHTS assay for small molecule agonists of vitamin D receptor signaling (AID 588543)
Summary of the method: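 Agonist-mode beta-lactamase reporter: HEK293T VDR-UAS-bla cells in charcoal-stripped 2% FBS, compound series 16 h 37 C, CCF4 2 h RT. EC50 from Hill fit, scaled against DMSO and 50 nM calcitriol control.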

[5] = qHTS assay for small molecule agonists of retinoid X receptor alpha signaling (AID 588544); settings: HEK293T RXRa-UAS-bla, beta-lactamase reporter, 18 h; 530 nm emission; also: potency is read from the fitted curve at half-maximal effect
[6] = biological target: Retinoic acid receptor RXR-alpha (Homo sapiens) (UniProt P19793); experiment: as above
Sequence of Retinoic acid receptor RXR-alpha (Homo sapiens) (P19793 whole entry, looked up): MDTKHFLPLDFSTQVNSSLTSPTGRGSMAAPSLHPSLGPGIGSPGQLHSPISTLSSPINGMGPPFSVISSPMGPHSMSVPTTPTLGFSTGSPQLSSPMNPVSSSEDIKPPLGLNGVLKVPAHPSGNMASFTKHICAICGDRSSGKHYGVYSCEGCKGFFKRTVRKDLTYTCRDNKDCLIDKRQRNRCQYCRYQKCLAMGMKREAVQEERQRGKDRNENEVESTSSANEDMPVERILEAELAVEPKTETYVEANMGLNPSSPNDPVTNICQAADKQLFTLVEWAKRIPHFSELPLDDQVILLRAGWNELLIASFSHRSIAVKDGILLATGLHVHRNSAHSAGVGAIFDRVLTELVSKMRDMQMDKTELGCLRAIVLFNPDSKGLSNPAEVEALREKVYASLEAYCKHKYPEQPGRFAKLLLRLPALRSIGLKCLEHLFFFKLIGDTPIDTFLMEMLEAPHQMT

[7] = biological target: Thyroid hormone receptor beta (Homo sapiens) (UniProt P10828); experiment: qHTS assay for small molecule agonists of thyroid hormone receptor beta signaling (AID 588545)
Sequence of Thyroid hormone receptor beta (Homo sapiens) (P10828 whole entry, looked up): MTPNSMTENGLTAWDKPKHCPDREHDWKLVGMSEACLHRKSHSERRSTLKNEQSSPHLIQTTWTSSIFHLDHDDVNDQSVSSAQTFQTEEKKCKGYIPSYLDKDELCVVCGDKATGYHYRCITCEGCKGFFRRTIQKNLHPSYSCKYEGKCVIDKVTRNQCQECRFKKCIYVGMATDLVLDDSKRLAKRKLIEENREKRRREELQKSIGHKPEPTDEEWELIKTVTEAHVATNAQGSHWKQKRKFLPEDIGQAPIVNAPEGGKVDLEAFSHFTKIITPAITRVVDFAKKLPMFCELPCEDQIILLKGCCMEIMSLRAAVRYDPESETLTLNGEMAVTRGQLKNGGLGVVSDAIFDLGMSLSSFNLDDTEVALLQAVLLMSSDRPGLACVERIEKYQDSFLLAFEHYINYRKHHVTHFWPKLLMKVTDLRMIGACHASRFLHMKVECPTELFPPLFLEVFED
Description: as §1, §2, §3, §4
Thyroid hormone receptor (TR) belongs to nuclear hormone receptor superfamily. There are two subtypes for TR: TR-alpha and TR-beta. TR-beta plays a major role in regulating plasma cholesterol levels and it mediates the biological activities of thyroid hormone. Screening environmental chemicals on TR-beta signaling will provide important information for the mechanism of compound action.
as §5
Using a beta-lactamase reporter-gene under control of the TR response element, a cell-based assay [GeneBLAzer TR-UAS-bla-GripTite assay developed by Invitrogen] was used to measure TR-beta signaling in agonist mode. TR-UAS-bla-GripTite HEK 293 cells were used with assay medium containing 2% charcoal/dextran FBS, 0.1 mM NEAA and 1 mM sodium pyruvate. The assay was performed in clear bottom black Greiner 1536-well plates. T3 was used as a positive control in the screen. Library compounds were measured for their ability to stimulate the reporter gene activity. Compounds were screened in a titration series in 1536-well format. The fluorescence intensity (405 nm excitation, 460/530 nm emission) was measured using an EnVision plate reader. Data was normalized relative to T3 control (10 nM, 100%), and DMSO only wells (basal, 0%). Concentration-response titration points for each compound were fitted to the Hill equation yielding concentrations of half-maximal stimulation (EC50) and maximal response (efficacy) values.
qHTS protocol for TR-beta beta-lactamase assay in agonist mode
as §6
1. Reagent; 6 uL; 2500 cells/well
2. Incubation; 37 C for 4 hrs
- Dose response; start 3.8 uM, 1:3 dilutions, duplicates in first column
- Two columns of each 10 and 0.4 nM (finals) concentrations.
5. Incubation; 37 C for 18 hrs
6. Detection reagent; 1 uL of CCF4-dye
7. Incubation; RT for 2 hrs
8. Detection; Fluorescence; Envision plate reader

[8] = qHTS assay for small molecule antagonists of retinoid X receptor alpha signaling (AID 588546; active = well fitted inhibition curve with a large enough effect in the signal ratio, with a control signal flat, not every such curve was filed as active; the % refers to the signal ratio); settings: HEK293T RXRa-UAS-bla, beta-lactamase ratio, antagonist mode; measured here: W530 green channel, cytotoxicity proxy
Description: (§7) NIH Chemical Genomics Center [NCGC] U.S. Environmental Protection Agency [EPA] National Institutes of Environmental Health Sciences [NIEHS] National Toxicology Program [NTP] NCGC Assay Overview The Retinoid X receptor (RXR), a nuclear hormone receptor is expressed in liver, spleen, placenta, epidermis, central nervous system. These receptors are able to form homo and heterodimers with other nuclear receptors and due to this heterodimerizing ability, RXR functions as master regulators producing diverse physiological effects. Three subtypes of RXR exist; alpha, beta and gamma. Retinoid X receptor alpha (RXR-alpha) has potential roles in metabolic signaling pathways, skin alopecia, dermal cysts, cardiac development, insulin sensitization etc. Therefore screening environmental chemicals on RXR-alpha signaling can be used for the studies focused on such therapeutic applications.
(§8) NCGC Assay Protocol Summary Using a beta-lactamase reporter-gene under control of Retinoid X receptor--alpha (RXR-alpha) response element, a cell-based assay [GeneBLAzer (RXR-alpha -UAS-bla assay developed by Invitrogen] was used to measure RXR-alpha ligands signaling. GeneBLAzer RXR-alpha -UAS-bla HEK293T cells were used with assay medium containing 2% charcoal-stripped FBS. The assay was performed in clear bottom black Greiner 1536-well plates. Library compounds were measured for their ability to inhibit the reporter gene activity. Compounds were screened in a titration series in 1536-well format. The fluorescence intensity (405 nm excitation, 460/530 nm emission) was measured using an EnVision plate reader. Data was normalized relative to 9-cis-retinoic acid control (500 nM, 100%), and DMSO only wells (basal, 0%). Concentration-response titration points for each compound were fitted to the Hill equation yielding concentrations of half-maximal inhibition (IC50) and maximal response (efficacy) values. qHTS protocol for RXR-alpha beta-lactamase assay in antagonist mode [Step] [Parameter] [Value] [Description] 1. Reagent; 5 uL; 2500 cells/well 2. Incubation; 37 C for 4 hrs 3. Compounds; 23 nL; 0.59 nM to 92 uM 4. Controls (DMSO); 23 nL 5. Agonist (Stimulator); 1uL; 9-cis-retinoic acid at 500 nM and 100 nM final concentrations 6. Incubation; 37 C for 18 hrs 7. Detection reagent; 1 uL of CCF4-dye 8. Incubation; RT for 2 hrs 9. Detection; Fluorescence; Envision plate reader

[9] = biological target: Retinoic acid receptor RXR-alpha (Homo sapiens) (UniProt P19793); experiment: as above; settings: HEK293T RXRa-UAS-bla, beta-lactamase ratio, antagonist mode
Description: as §7, §8

[10] = biological target: Thyroid hormone receptor beta (Homo sapiens) (UniProt P10828); experiment: qHTS assay for small molecule antagonists of thyroid hormone receptor beta signaling (AID 588547; active = well fitted inhibition curve with a large enough effect in the signal ratio, with a control signal flat, not every such curve was filed as active; the % refers to the signal ratio;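 also: cells stimulated with 0.4 nM T3 agonist during compound exposure; series mostly up to about 77 µM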); settings: TR-UAS-bla HEK293, beta-lactamase ratio, antagonist mode, 18 h
Summary of the method: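 Inhibition of T3-driven (0.4nM final) beta-lactamase reporter activity was measured over 0.59 nM to 92 uM compound after 18 h at 37 C. The cells were GripTite HEK293 TR-UAS-bla in charcoal/dextran-stripped serum, with CCF4 ratio read-out and IC50 from Hill fits.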

SMILES	Potency [1]	Potency [2]	outcome [3]	outcome [4]	max response [5] [%]	Potency [6]	outcome [7]	max response [8] [%]	max response [9]	activity change % (negative = inhibition) [10]
NC(=O)c1ccccc1	inactive	inactive	inactive	inactive	-1.09	inactive	inactive	-3.13	5.33% (inactive)	-4.09% (inactive)
CC(=O)C(C)=O	inactive	–	inactive	inactive	-1.88	inactive	inactive	7.05	13% (inactive)	-0.316% (inactive)
CC[C@@H]1Cc2cc(O)ccc2C2=C1c1ccc(O)cc1C[C@H]2CC	–	–	–	inactive	–	–	–	–	–	–
CC1=C(/C=C/C(C)=C/C=C/C(C)=C\C(=O)O)C(C)(C)CCC1	–	inactive	inactive	–	–	–	inactive	–	–	9.82% (inactive)
CCCc1c(-c2ccc(O)cc2)nn(-c2ccc(O)cc2)c1-c1ccc(O)cc1	–	22.4 µM (active)	–	inactive	–	–	–	–	–	–
C/C(=C\c1ccc(C(=O)O)cc1)c1ccc2c(c1)C(C)(C)CCC2(C)C	–	–	inactive	inactive	0.91	0.708 µM (active)	–	-6.55	9.51% (inactive)	–
CCCc1c(OCCCOc2ccc(OCC(=O)O)cc2)ccc(C(C)=O)c1O	–	inactive	–	–	–	–	inactive	32.8	-30.3% (inactive)	–
CCCCCCCCCCCCCCSCC(=O)O	28.2 µM (active)	–	–	–	–	–	inactive	10.4	5.79% (inactive)	-24.7% (inactive)
